We go through five molecules from PubChem BioAssay.

Molecules are shown by their SMILES. Calls of active or inactive are those of the source.

The nature of assay [1]: small molecules captured by biotinylated probe aFSTL3 – biochemical, small-molecule microarray, fluorescence 635/667, stem cell growth factor project, primary screen (AID 1064).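 Also: measures binding of the biotinylated anti-FSTL3 antibody to printed compounds.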 Conditions: higher = more signal.
The nature of assay [2]: binders from COS7 lysate, DM2A8 probe, primary screen, torsin A project, cell lysate, small-molecule microarray, fluorescence 635/667 (AID 1065). Conditions: higher = more signal, COS7 lysate expressing mutant human TOR1A.
A short description of assay [3]: small molecules captured by biotinylated probe aFGF2 – biochemical, small-molecule microarray, fluorescence 635/667, stem cell growth factor project, primary screen (AID 1067).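 Also: measures binding of biotinylated aFGF2 protein to printed compounds on slides; z-score merges feature fluorescence and signal-to-noise across triplicate slides.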 Conditions: higher = more signal.
Assay [4] in a line: small molecules captured by biotinylated probe aFGF10 – biochemical, small-molecule microarray, fluorescence 635/667, stem cell growth factor project, primary screen (AID 1071).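 Also: score merges 667 nm spot intensity and signal to noise from triplicate slides.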 Conditions: higher = more signal.
Assay [5] deals with Neurogenic locus notch homolog protein 2 (Homo sapiens) (UniProt Q04721). The experiment in a line: small molecules binding Notch2 protein – biochemical, small-molecule microarray, 635 nm fluorescence, stem cell growth factors, primary screen (AID 1073). Conditions: higher = more signal.
The target in assay [6] is Pro-neuregulin-1, membrane-bound isoform (Homo sapiens) (UniProt Q02297). The experiment in a line: small molecules binding neuregulin-1 protein – biochemical, small-molecule microarray, fluorescence 635/667, psychiatric disease protein project, primary screen (AID 1075).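 Also: score combines 667 nm spot fluorescence with signal to noise.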 Conditions: NRG1 binding, 635 nm fluorescence, higher = more signal.
Assay [7] has as its system Neuregulin-1 EGF-like domain. The experiment in a line: small molecules binding NRG1 EGF domain – biochemical, small-molecule microarray, 635 nm fluorescence, primary screen (AID 1081).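 Also: binding of the protein to compounds printed on small-molecule microarray slides.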 Conditions: higher = more signal.
Assay [8] can be described thus: FRG1 expression reporter modulators in myotubes – cell-based, C2C12 myotubes, firefly/Renilla luciferase, luminescence, FRG1 inhibition for FSHD, primary screen (AID 1084). Conditions: FRG1 promoter luciferase, higher = more signal, called active from +8 up or from −8 down.
Assay [9] is described as follows: small molecules captured by biotinylated probe aFST – biochemical, small-molecule microarray, fluorescence 635/667, stem cell growth factor project, primary screen (AID 1086).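 Also: score merges 667 nm fluorescence with signal-to-noise of each printed compound spot.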 Conditions: higher = more signal.
Assay [10] can be described thus: binders of probe aHhip on microarray, primary screen, stem cell growth factor project, biochemical, small-molecule microarray, fluorescence 635/667 (AID 1087).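 Also: score merges spot fluorescence at 667nm with spot signal to noise ratio.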 Conditions: higher = more signal.
In assay [11] the test system is PRMT1 (protein arginine N-methyltransferase 1). Briefly: small molecules binding arginine methyltransferase PRMT1 – biochemical, small-molecule microarray, 635 nm fluorescence, primary screen (AID 1088).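 Also: binding of Prmt1 protein to compounds spotted on small-molecule microarray slides.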 Conditions: higher = more signal.
The nature of assay [12]: growth effects on S. cerevisiae YJM789 – YJM789 clinical isolate, OD600, 24 h, basal, primary screen (AID 1089).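 Also: growth of clinical yeast isolate S. cerevisiae YJM 789 seeded 1000 cells per well; test concentration not given here.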 Conditions: higher = more signal, called active from +8 up or from −8 down.
Assay [13] is described as follows: S. pombe growth modifiers, basal conditions – strain 972, OD600, 24 h, no modulator, primary screen (AID 1090).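 Also: basal condition with compound alone and no growth modifier present; test concentration not given here.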 Conditions: S. pombe 972 growth, higher = more signal, called active from +8 up or from −8 down.
A short description of assay [14]: budding yeast growth modifiers under rapamycin – strain BY4716, OD600, 96 h, primary screen (AID 1091). Also: test concentration not given here. Conditions: S. cerevisiae BY4716 + rapamycin, higher = more signal, called active from +8 up or from −8 down.
The target of assay [15] is Torsin-1A-interacting protein 2 (Homo sapiens) (UniProt Q8NFQ8). Briefly: small molecules binding lysate-expressed LULL1 – cell lysate, human LULL1 lysate, 635/667 nm fluorescence, primary screen (AID 1092).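 Also: probe is lysate of COS7 cells overexpressing human LULL1; score merges per-feature 667 nm fluorescence with signal-to-noise.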 Conditions: small-molecule microarray, hLULL1 lysate binding, 635 nm fluorescence; higher = more signal.
The nature of assay [16]: optical density change of DRC41 E. coli – strain DRC41, OD650, 24 h, E. coli filamentation project, primary screen (AID 1093).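 Also: MC1000 strain lacking acrAB efflux and sulA so SOS filamentation is blocked; test concentration not given here.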 Conditions: E. coli DRC41 growth, higher = more signal, called active from +8 up or from −8 down.
Assay [17] is described as follows: probe aLefty2 binding to arrayed compounds – biochemical, biotinylated probe, 635/667 nm fluorescence, primary screen (AID 1094).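 Also: score merges spot fluorescence near 667 nm with spot signal-to-noise ratio.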 Conditions: small-molecule microarray, higher = more signal.
Assay [18] deals with Noggin (protein binding on small-molecule microarray). Briefly: small molecules binding Noggin protein – biochemical, 635/667 nm fluorescence, primary screen (AID 1095).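 Also: score merges 667 nm feature fluorescence with signal to noise over triplicate slides.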 Conditions: 635 nm fluorescence, higher = more signal.
Assay [19] has as its target Neurogenic locus notch homolog protein 3 (Homo sapiens) (UniProt Q9UM47). Briefly: small molecules binding NOTCH3 protein – biochemical, 635/667 nm fluorescence, primary screen (AID 1096). Conditions: small-molecule microarray, 635 nm fluorescence, higher = more signal.
Assay [20] in a line: probe aEGFR binding to arrayed compounds – biochemical, biotinylated probe, 635/667 nm fluorescence, primary screen (AID 1097).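 Also: probe is a biotinylated anti-EGFR antibody binding compounds printed on slides; score combines fluorescence near 667 nm and signal to noise of each spot.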 Conditions: small-molecule microarray, higher = more signal.

Chain of Neurogenic locus notch homolog protein 3 (Homo sapiens) (Q9UM47 whole entry, looked up): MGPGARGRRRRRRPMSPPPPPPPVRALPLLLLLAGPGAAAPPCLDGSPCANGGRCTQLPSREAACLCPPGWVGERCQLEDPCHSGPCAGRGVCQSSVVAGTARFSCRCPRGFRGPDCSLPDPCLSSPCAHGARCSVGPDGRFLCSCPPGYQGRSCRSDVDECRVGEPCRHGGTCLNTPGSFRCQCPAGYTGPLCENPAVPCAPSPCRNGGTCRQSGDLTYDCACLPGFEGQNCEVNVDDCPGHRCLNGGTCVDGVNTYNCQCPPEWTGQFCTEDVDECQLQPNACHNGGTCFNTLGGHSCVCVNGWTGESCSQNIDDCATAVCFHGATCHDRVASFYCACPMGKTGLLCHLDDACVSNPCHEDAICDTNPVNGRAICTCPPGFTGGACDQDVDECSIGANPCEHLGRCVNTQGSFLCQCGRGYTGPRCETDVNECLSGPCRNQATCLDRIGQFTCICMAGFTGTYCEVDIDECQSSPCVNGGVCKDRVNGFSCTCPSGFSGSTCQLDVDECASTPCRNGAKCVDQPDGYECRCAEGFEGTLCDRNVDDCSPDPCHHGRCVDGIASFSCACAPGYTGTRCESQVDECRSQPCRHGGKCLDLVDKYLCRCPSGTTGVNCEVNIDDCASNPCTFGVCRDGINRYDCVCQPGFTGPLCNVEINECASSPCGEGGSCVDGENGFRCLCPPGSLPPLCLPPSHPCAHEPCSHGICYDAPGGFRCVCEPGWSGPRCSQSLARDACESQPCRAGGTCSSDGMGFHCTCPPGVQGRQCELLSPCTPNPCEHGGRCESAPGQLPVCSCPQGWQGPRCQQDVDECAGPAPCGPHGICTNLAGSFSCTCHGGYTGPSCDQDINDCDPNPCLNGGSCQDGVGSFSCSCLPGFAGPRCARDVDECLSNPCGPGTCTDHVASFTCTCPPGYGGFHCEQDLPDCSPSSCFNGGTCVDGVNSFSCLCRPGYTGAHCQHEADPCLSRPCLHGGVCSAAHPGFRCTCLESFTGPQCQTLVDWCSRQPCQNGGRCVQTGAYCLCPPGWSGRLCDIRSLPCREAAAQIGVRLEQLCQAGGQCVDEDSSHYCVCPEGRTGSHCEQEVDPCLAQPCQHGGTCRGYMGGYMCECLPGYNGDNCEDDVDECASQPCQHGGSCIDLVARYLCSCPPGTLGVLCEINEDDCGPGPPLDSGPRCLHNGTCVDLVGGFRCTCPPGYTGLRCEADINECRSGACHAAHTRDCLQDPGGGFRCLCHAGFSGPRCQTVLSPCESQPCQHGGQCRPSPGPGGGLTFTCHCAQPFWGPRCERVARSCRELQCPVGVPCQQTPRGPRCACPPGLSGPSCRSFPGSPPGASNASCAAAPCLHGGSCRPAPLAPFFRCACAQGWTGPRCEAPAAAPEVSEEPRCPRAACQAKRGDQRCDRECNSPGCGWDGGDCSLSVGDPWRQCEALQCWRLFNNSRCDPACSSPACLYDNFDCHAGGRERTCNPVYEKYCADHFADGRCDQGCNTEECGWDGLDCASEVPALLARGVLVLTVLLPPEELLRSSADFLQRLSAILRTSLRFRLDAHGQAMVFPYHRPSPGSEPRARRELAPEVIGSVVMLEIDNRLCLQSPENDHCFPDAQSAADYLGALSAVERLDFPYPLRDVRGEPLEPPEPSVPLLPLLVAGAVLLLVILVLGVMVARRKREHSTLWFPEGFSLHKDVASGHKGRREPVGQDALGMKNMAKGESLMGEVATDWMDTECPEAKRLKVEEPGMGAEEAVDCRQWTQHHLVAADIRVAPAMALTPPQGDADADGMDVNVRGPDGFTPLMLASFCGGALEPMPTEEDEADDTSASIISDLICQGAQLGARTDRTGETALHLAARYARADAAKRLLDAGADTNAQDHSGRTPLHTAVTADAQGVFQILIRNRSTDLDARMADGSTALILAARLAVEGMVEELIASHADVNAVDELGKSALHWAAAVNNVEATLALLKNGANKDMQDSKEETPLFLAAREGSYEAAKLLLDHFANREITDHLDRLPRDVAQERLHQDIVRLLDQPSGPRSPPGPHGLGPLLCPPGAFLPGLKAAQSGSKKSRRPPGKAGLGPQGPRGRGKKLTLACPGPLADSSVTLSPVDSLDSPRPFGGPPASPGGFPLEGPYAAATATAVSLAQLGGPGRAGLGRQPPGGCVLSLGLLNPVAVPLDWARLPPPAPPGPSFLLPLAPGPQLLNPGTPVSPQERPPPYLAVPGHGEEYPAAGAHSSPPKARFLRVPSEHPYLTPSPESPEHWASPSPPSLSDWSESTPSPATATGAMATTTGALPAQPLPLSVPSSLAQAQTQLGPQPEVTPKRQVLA
Chain of Neurogenic locus notch homolog protein 2 (Homo sapiens) (Q04721 whole entry, looked up, canonical isoform): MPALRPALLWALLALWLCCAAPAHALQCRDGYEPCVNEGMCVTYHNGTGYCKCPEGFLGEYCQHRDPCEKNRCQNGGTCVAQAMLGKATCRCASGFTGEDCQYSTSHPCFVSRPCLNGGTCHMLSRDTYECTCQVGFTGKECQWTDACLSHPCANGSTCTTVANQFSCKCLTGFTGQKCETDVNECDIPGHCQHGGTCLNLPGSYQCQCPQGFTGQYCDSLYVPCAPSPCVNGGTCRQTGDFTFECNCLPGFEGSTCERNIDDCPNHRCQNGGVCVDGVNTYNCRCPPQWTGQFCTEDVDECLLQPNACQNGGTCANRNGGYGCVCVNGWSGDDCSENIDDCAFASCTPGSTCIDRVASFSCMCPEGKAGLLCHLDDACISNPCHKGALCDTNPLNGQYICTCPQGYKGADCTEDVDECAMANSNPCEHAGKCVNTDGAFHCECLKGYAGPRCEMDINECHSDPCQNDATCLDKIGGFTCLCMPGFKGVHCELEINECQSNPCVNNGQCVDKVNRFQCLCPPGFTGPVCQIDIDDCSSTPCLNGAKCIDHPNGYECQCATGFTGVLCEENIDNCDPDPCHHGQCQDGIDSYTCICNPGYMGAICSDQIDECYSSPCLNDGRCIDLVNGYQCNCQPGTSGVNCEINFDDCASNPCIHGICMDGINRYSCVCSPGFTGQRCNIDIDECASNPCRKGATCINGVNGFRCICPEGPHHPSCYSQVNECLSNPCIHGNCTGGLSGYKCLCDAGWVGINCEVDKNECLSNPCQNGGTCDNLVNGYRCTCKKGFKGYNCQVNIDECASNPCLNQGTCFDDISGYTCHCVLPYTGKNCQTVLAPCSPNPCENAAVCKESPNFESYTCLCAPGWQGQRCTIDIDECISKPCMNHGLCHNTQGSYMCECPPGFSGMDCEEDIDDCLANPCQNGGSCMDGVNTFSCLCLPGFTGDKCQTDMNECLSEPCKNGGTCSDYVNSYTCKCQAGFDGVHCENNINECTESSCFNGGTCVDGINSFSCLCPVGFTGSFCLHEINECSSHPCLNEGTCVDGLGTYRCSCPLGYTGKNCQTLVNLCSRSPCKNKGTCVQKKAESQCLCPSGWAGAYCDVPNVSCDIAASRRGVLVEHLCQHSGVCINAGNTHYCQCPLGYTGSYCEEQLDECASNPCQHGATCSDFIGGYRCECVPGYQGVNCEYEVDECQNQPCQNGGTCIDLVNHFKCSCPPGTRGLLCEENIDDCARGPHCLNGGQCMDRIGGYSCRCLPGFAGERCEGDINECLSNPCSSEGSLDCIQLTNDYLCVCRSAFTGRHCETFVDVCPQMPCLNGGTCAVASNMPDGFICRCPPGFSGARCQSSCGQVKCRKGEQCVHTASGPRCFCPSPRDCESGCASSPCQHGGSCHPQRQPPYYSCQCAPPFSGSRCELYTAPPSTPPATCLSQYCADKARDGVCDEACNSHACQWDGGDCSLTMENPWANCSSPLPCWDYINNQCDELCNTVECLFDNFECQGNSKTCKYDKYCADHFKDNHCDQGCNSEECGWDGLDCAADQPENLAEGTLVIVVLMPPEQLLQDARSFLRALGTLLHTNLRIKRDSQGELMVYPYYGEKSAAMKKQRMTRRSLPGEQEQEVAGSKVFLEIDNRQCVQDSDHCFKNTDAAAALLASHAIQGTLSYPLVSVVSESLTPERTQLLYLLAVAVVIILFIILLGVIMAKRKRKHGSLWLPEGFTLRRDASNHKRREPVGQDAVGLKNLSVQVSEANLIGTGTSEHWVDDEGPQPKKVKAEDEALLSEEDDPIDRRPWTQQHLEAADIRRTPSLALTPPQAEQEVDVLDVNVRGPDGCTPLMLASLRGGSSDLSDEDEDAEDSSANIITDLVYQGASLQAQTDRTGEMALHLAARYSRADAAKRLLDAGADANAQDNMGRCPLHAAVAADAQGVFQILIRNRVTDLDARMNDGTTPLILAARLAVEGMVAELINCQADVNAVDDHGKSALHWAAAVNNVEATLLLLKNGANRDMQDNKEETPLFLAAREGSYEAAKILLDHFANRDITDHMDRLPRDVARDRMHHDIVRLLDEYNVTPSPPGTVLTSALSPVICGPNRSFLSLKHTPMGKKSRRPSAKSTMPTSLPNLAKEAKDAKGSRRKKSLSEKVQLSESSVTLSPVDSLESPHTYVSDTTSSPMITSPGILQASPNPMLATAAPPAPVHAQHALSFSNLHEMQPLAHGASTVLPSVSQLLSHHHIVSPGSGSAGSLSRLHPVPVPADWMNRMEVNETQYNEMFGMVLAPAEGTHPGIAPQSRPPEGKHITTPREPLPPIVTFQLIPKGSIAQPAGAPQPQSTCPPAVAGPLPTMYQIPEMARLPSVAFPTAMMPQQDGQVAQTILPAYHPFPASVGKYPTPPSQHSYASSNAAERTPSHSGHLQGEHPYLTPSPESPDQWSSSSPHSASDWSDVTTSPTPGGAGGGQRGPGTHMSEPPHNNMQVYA

On to `NCCCCCNC(=O)[C@@H]1C[C@@H]2C(=O)N[C@@H](Cc3ccccc3)C(=O)N2[C@@H]1c1cccc(OCCO)c1`, for which the composite z-score in assay [1] was 0.185; in assay [2] it was 0.291; in assay [3], -0.107; in assay [4] it was 0.106; in assay [5], 0.514; in assay [6] it was 1.32. The composite z-score in [7] is 1.08; in assay [9] it was -0.122; in assay [10], -0.0645; in assay [11] it was 0.715; in [15], 1.8; in assay [17] it was -0.0075. In addition, the results for the composite z-score in assay [18], in assay [19] and in assay [20] were 0.363, -0.448 and -0.218, respectively. In addition, the z-score is 1.39 (inactive) in assay [8]; 0.653 (inactive) in [12]; -0.175 (inactive) in assay [13]; 0.68 (inactive) in assay [14]; -0.47 (inactive) in [16].
`COCCn1c(C(=O)N2CCCC2)cc2c1C[C@H]1CN(C(=O)c3ccccc3)[C@@](Cc3ccc(F)cc3)(C(=O)OC)[C@@H]21`: the composite z-score in [1] came out at 0.123; in assay [2], 0.214; in assay [3] it was 0.24; in [4], 0.252; in assay [5], 1.41; in [6], 1.81. Besides, the composite z-score in assay [7] amounted to 0.997; in assay [9], 0.77; in [10], 0.0078; in [11] it was 1.12; in assay [15], 3.84; in assay [17] it was 0.166. Besides, the composite z-score in assay [18] stood at 0.126; in assay [19], 0.583; in assay [20], 0.0843. Further, the z-score in assay [8] was 2.89 (inactive); in assay [12], -0.339 (inactive); in [13], 0.0582 (inactive); in assay [14] it was -0.0799 (inactive); in assay [16], -0.191 (inactive).
Consider `CCc1oc(CC[C@@H](CO)NC(=O)NCCn2cc(C3(O)CCCCC3)nn2)c(C(=O)OC)c1C(=O)OC`, for which the composite z-score in [1] is -0.33; in [2], 0.979; in assay [3] it was -0.0549; in assay [4], 0.809; in assay [5] it was 0.924; in assay [6] it was 0.172. The composite z-score in [7] was 1.23; in [9] it was 0.457; in assay [10] it was -0.353; in [11] it was 1.32; in assay [15], 0.775; in assay [17], -0.0615. Further, the composite z-score stood at 1.39 in assay [18], 0.939 in assay [19] and 0.0473 in [20]. In addition, the z-score in assay [8] was 0.306 (inactive); in assay [12], 0.458 (inactive); in assay [13], -0.173 (inactive); in [14], -0.874 (inactive); in [16], -1.2 (inactive).
As to `COc1cc2c(cc1OC)CN(C(=O)[C@H]1[C@@H]3C(=O)O[C@@H](c4ccccc4)[C@@H](c4ccccc4)N3[C@@H](c3ccc(O)cc3)[C@]13C(=O)Nc1ccc(C#CCNC(N)=O)cc13)CC2`, the composite z-score is -0.297 in assay [1]; 0.0737 in assay [2]; -0.0473 in assay [3]; 0.689 in [4]; -0.0344 in assay [5]; 0.404 in assay [6]. For the same molecule, the composite z-score turned out to be 0.37 in [7]; 0.135 in [9]; 0.0854 in assay [10]; 1.01 in [11]; 0.458 in assay [15]; 0.0386 in [17]. Further, the composite z-score in [18] is 0.622; in assay [19], 0.46; in assay [20], -0.02. Also, the z-score in assay [8] was 0.297 (inactive); in [12], 0.485 (inactive); in assay [13], -0.363 (inactive); in assay [14], 0.518 (inactive); in assay [16], 0.395 (inactive).
Consider `CC(CO)N1C(=O)[C@@H]2C3C(=O)OCCC/C=C\[C@H]3OC23C=CCN(c2ccc4ccccc4c2)C(=O)[C@@H]13` (stereo not given in full), for which the composite z-score in [1] was 0.122; in assay [2], -0.933; in assay [3], -0.118; in assay [4] it was -0.594; in assay [5], -0.874; in [6], 0.168. Further, the composite z-score was 1.26 in assay [7]; -0.576 in assay [9]; -0.0994 in [10]; 0.0691 in [11]; -0.504 in assay [15]; -0.0516 in assay [17]. For the same molecule, the composite z-score in assay [18] was -0.871; in assay [19], -0.341; in assay [20], -0.18. The z-score is -0.775 (inactive) in assay [8]; -0.531 (inactive) in assay [12]; -0.743 (inactive) in [13]; -0.0295 (inactive) in assay [14]; 0.0095 (inactive) in assay [16].
